Laboratory results: PubChem BioAssay (NCATS)
Results filed as inconclusive are left out. Calls of active or inactive are those of the source. The call rests on the fitted dose curve; in most records, active means well fitted inhibition curve with a large enough effect; inconclusive means small, poorly fitted or top-dose-only effect; inactive means flat fitted curve, though single readings scatter. Where a SMILES comes first, the peptide text is derived from it. [ ]: non-standard residue; d: D form. pGlu = O=C1CC[C@@H](C(=O)O)N1; Thz = O=C(O)[C@@H]1CSCN1

Tested on: astro (control astrocytes)
Assay: Drug repurposing screens with cells derived from glioblastoma tumor samples (AID 1345199); further: nearly all actives have a fitted effect of over 40% in size
Settings: viability, ATP luminescence, 48 h; series mostly up to 45.9 µM; activity, negative = cell killing: at the top concentration
Description: CD133+ cells were isolated from GBM patient biopsies and cultured as neurospheres. Neurospheres from four patients were used to screen the NCATS pharmaceutical collection (NPC) library of approved drugs and bioactive compounds. […] The neurospheres were incubated with drugs for 48 hours in 1536-well format, then assayed with an ATP content cell viability assay. […] These hits were cherry picked to confirm activity in the four original GBM lines screened plus three other slower growing GMB lines (unable to yield enough cells for a full primary screen). Variable activities of the confirmed primary hits in the different GBM patient lines were observed. The patient line 206 responded to the greatest number of compounds and line 923 responded to the least amount of active compounds.
On the % scale 0 is the no-effect control and ±100 the full control effect; potency means the concentration at half of the fitted maximal effect.

SMILES | activity, negative = cell killing | Potency
CC(=O)c1ccc(OCC(=O)N2CCCCC2)cc1 | -10.9% (inactive) | –
COc1cc(NC(C)CCCN)c2ncccc2c1 (stereo not given) | -20.2% [at 21.2 µM] (inactive) | –
Cc1ccc(C(=O)c2ccc(CC(=O)O)n2C)cc1 | -10.6% [at 21.2 µM] (inactive) | –
CC1(C)S[C@@H]2[C@H](NC(=O)[C@H](N)c3ccccc3)C(=O)N2[C@H]1C(=O)O | -8.82% (inactive) | –
C[C@H](O)[C@H](O)[C@H]1CNc2nc(N)[nH]c(=O)c2N1 | -12.2% (inactive) | –
Nc1c(CC(=O)O)cccc1C(=O)c1ccc(Br)cc1 | -16.7% (inactive) | –
Cc1c(N)c(=O)n(-c2ccccc2)n1C | -9.82% [at 21.2 µM] (inactive) | –
COc1cc2c3cc1Oc1cc(ccc1O)C[C@@H]1c4c(cc(OC)c(O)c4Oc4ccc(cc4)C[C@@H]3N(C)CC2)CC[N+]1(C)C | -12.1% (inactive) | –
Cc1onc(-c2c(F)cccc2Cl)c1C(=O)N[C@@H]1C(=O)N2[C@@H]1SC(C)(C)[C@@H]2C(=O)O | – | inactive
COc1cc(/C=C/C(=O)N2CCN(CC(=O)N3CCCC3)CC2)cc(OC)c1OC | -8.44% (inactive) | –
CC1(C)C[C@@H]1C(=O)N/C(=C\CCCCSC[C@H](N)C(=O)O)C(=O)O | – | inactive
O=c1[nH]c2ccccc2n1CCCN1CCN(C(c2ccccc2)c2ccccc2)CC1 | -26.5% (inactive) | –
CC[C@H]1OC(=O)[C@H](C)C(=O)[C@H](C)[C@@H](O[C@@H]2O[C@H](C)C[C@H](N(C)C)[C@H]2O)[C@](C)(OC)C[C@@H](C)C(=O)[C@H](C)[C@H]2N(CCCCn3cnc(-c4cccnc4)c3)C(=O)O[C@]12C | -7.24% (inactive) | –
O=C(O)[C@H](O)[C@@H](O)[C@H](O)[C@H](O)CO | – | inactive
COc1cccc2c1C(=O)c1c(O)c3c(c(O)c1C2=O)C[C@@](O)(C(=O)CO)C[C@@H]3O[C@H]1C[C@H](N)[C@H](O[C@@H]2CCCCO2)[C@H](C)O1 | – | 12.6 µM (active)
CC(C)Cc1ccc([C@H](C)C(=O)O)cc1 | -15% (inactive) | –
Cc1ccc(O)c(-n2nc3ccccc3n2)c1 | -8.32% (inactive) | –
Nc1ccc([N+](=O)[O-])cc1O | -23.2% [at 91.6 µM] (inactive) | –
Nc1cc(-c2ccncc2)c[nH]c1=O | 15.3% (inactive) | –
C[N+](C)(C)CCOP(=O)(O)OP(=O)([O-])OC[C@H]1O[C@@H](n2ccc(N)nc2=O)[C@H](O)[C@@H]1O | – | inactive

SMILES | activity, negative = cell killing | Potency
COc1cc(CNC(=O)CCCC/C=C/C(C)C)ccc1O | -24.4% (inactive) | –
CCCC(=O)OC[C@@H](OC(=O)CCC)[C@@H](OC(=O)CCC)[C@H](Cn1c2nc(=O)[nH]c(=O)c-2nc2cc(C)c(C)cc21)OC(=O)CCC | -11.5% (inactive) | –
CN1CCN(c2cc3c(nn2)Oc2ccccc2N3C)CC1 | -12.6% (inactive) | –
Nc1ccc(C(=O)O)c(O)c1 | -14.3% (inactive) | –
C=CCN1C(=O)C(CC(C)C)NC1=S (stereo not given) | – | inactive
O=C(O)Cc1ccc(-c2ccccc2)cc1 | -15% [at 21.2 µM] (inactive) | –
COc1ccc(-c2cc(=S)ss2)cc1 | -17.9% (inactive) | –
CO/N=C(\C(=O)N[C@@H]1C(=O)N2C(C(=O)O)=C(COC(C)=O)CS[C@H]12)c1csc(N)n1 (stereo in doubt) | -13.1% (inactive) | –
CO[C@H]1C[C@@H]2CC[C@@H](C)[C@@](O)(O2)C(=O)C(=O)N2CCCC[C@H]2C(=O)O[C@H]([C@H](C)C[C@@H]2CC[C@@H](O)[C@H](OC)C2)CC(=O)[C@H](C)C=C(C)[C@@H](O)[C@@H](OC)C(=O)[C@H](C)C[C@H](C)/C=C/C=CC=C1C | – | 35.5 µM (active)
N=c1ccn2c(n1)O[C@H]1[C@H](O)[C@@H](CO)O[C@H]12 | -27.9% (inactive) | –
N=C1N=C(N)c2cc3ccccc3cc21 | – | 39.8 µM (active)
O=C(Nc1ccc(C(=O)O)c(O)c1)c1ccccc1 | -15.8% (inactive) | –
CN1[C@@H]2CC[C@H]1CC(OC(c1ccccc1)c1ccccc1)C2 (stereo not given in full) | – | inactive
O=C1CC[C@@H](C(=O)N2CSC[C@H]2C(=O)O)N1 ([pGlu]-[Thz]-OH) | -9.59% (inactive) | –
CCCCCCCCCCCCCCCCCC(=O)O | -18.2% (inactive) | –
Cc1nc2ccccc2n1Cc1ccc(Cl)cc1 | – | 3.16 µM (active)
O=C(O)Cc1cccc(-c2cc(CCCCCCc3ccc(O[C@H]4O[C@H](CO)[C@@H](O)[C@H](O)[C@@H]4O)c(-c4cccc(CC(=O)O)c4)c3)ccc2O[C@H]2O[C@H](CO)[C@@H](O)[C@H](O)[C@@H]2O)c1 | -13.2% (inactive) | –
Cc1ccc2c(n1)Oc1ccc(C(C)C(=O)OCC(=O)N(C)C)cc1C2 (stereo not given) | -24.9% (inactive) | –
CN1[C@@H]2CC[C@H]1CC(OC(=O)C(CO)c1ccccc1)C2 (stereo not given in full) | – | inactive
O=C(O)c1cc(O)c(O)c(O)c1 | -6.29% (inactive) | –
